# Source: PubChem BioAssay
# ERa SRC1 inh: ER-alpha (human) coactivator binding inhibition; P03372; inhibition, % at 25.6 µM; 86,000 tested, 1.7% active; TR-FRET ER-alpha LBD / SRC-1 peptide, estradiol-bound; in the data active means inhibition above about 50%;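 further: 0% = receptor plus peptide control and 100% = peptide only without receptor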
# MT1-MMP txn act: MT1-MMP promoter transcription activation | HT1080 MT1-MMP promoter luciferase reporter, luminescence, overnight; hits give high values | activation factor at 10 µM | 86,000 tested, 0.16% active;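 active means activation factor of at least 2 for MT1-MMP transcription at 10 µM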
# DAT uptake mod: changed human dopamine transporter uptake under cocaine IC80; 110,000 tested, 1.3% active; AID 449768; Q01959; LLC-PK1 hDAT cells, [14C]-dopamine uptake with cocaine IC80; actives deviate in either direction; B-score at 10 µM;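 active means Z score or B-score, a plate-position-corrected score, falls beyond the plate's 99.7% confidence bounds, in either direction; inactive means both scores lie inside the 99.7% bounds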;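 further: scored against the spread of the other compound wells on the same plate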
# Target sequence (Q01959 whole entry, looked up): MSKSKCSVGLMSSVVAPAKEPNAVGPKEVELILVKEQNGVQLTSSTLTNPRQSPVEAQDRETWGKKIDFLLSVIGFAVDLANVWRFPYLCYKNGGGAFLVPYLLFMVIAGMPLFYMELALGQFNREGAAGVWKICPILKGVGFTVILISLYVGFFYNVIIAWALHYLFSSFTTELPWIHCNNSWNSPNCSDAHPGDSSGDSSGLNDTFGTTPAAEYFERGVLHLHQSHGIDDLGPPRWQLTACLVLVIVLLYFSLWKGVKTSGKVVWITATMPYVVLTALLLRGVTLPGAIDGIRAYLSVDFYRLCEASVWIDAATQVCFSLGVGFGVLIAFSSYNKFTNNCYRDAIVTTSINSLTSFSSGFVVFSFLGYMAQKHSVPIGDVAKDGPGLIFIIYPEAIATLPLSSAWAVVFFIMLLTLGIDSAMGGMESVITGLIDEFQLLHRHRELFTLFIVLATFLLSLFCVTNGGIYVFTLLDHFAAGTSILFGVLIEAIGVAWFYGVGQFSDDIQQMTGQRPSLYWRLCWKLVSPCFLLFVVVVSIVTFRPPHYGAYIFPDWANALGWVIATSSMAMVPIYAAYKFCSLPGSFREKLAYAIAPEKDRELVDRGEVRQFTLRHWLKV
# ERb SRC1 inh: ER-beta (human) coactivator binding inhibition. Q92731. TR-FRET ER-beta LBD / SRC1-Cy5 peptide binding; receptor agonist-loaded with 1 µM estradiol. inhibition, % at 25.6 µM. 86,000 tested, 1.3% active;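 active means compounds whose percent inhibition of the receptor-coactivator binding signal exceeds about 50% in the single-dose screen, limit read from the data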;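 further: 0% = receptor plus peptide wells without compound and 100% = peptide-only wells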
# ERa SRC1 pot: enhances coactivator binding to human estrogen receptor alpha. TR-FRET ERalpha-LBD/SRC-Cy5 coactivator binding, 2 h; 100 = basal binding, no effect. coactivator binding (% of control), % at 25.6 µM. 86,000 tested, 1.3% active; in the data active means activity above about 200%;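 further: binding measured in presence of low estradiol as agonist stimulus; 0% = peptide alone without receptor and 100% = receptor with peptide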
# * = called active by the depositor; / = no result given; ! = a repeat was not active; [ ] = dose if it differs, or a comment. Shown are actives, neighbours in structure and some others; about 3.8% of the full set was active somewhere.
SMILES,ERa SRC1 inh,MT1-MMP txn act,DAT uptake mod,ERb SRC1 inh,ERa SRC1 pot
Cc1ccc(-n2ncc3c2ncn2c(-c4ccncc4)nnc32)cc1,66*[fluorescence artefact?],1.3,/,31,89
O=C(Cn1nnc(-c2ccc(CN3CCOCC3)cc2)n1)Nc1nc(-c2ccccc2)cs1,-5,0.9,-9.6*,9,131
CN(C)c1ccc(N2CN=C3SCC(=O)N3C2)cc1,20,1.1,0.13,86*[fluorescence artefact?],92
Cc1[nH]n(-c2ccc([N+](=O)[O-])cc2)c(=O)c1C=NCCN1CCN(C(=O)c2ccccc2)CC1,2,1.4,0.47,-7,105
CCOC(=O)COc1c(OC)cc(Cl)cc1C1NC(=O)NC(C)=C1C(C)=O (stereo not drawn),57*[fluorescence artefact?],1.1,-0.1,60*[fluorescence artefact?],88
Cc1nn(C)c(C)c1S(=O)(=O)N1CCC(C(=O)NC2CCCCCC2)CC1,1,1,-2.6*,1,127
COC(=O)c1ccccc1NC1=C/C(=N\S(=O)(=O)c2cccs2)c2ccccc2C1=O,2,1.1,-3*,6,94
C=CCN1C(c2ccc(OCC)cc2)=CS/C1=C(\C#N)c1nnc2n1CCCCC2,5,1.2,3.8*!,3,110
C=C1C(=O)C=C2CN(C(=O)c3ccccc3)[C@@](Cc3ccc(OC)cc3)(C(=O)OC)[C@@H]12,/,1.1,/,/,/
Oc1ccc(Nc2nc3ccccc3nc2Nc2ccc(O)cc2)cc1,73*[fluorescence artefact?],1,1.3,83*[fluorescence artefact?],14
CCCNC(=O)c1cc2nc(-c3ccccc3)cc(C(F)(F)F)n2n1,27,1.2,0.45,20,90
N#C/C(=C\c1c(N2CCC(C(N)=O)CC2)nc2ccccn2c1=O)S(=O)(=O)c1ccccc1,23,1.1,0.83,53*,94
CCCCOC(=O)C1=C(C)Nc2ncnn2C1c1cc(OC)ccc1OC (stereo not drawn),3,1,1.7,-1,96
COc1cccc(N2[C@@H](CC(C)=O)c3ccc(/C=C/C(C)=O)cc3S2(=O)=O)c1,/,/,-0.19,/,/
Cn1ncc(Br)c1C(=O)OCC(=O)Nc1nc(-c2ccccc2)cs1,1,1.1,0.0085,5,138
CCC(=O)Nc1cc(C(=O)OC(C(=O)c2ccc(C)c(C)c2)c2ccccc2)ccc1C (stereo not drawn),/,/,1.2,/,/
CCN(CC)c1ccc(/C=c2/sc3nnc(-c4ccccc4C)n3c2=O)cc1,41,1,0.23,28,413*[fluorescence artefact?]
Cn1c(CSc2nc3ccccc3s2)nnc1SCC(=O)NCc1cccnc1,-7,1.1,-0.064,1,108
COc1ccc(CCN2C(=O)c3[nH]nc(-c4ccccc4O)c3C2c2cccc(O)c2)cc1OC (stereo not drawn),19,0.9,2.7*,18,65
COc1cccc2c1C(CO)N1C(C#N)C3CC(C(=O)O)C(C1C2)N3C (stereo not drawn),/,/,-0.55,/,/
O=C(CSc1cccc(C(F)(F)F)c1)NC(=O)NCc1ccco1,53*,1.1,-0.47,29,76
CCn1c(SCC(=O)c2ccc(CNC(C)=O)o2)nnc1-c1cccs1,58*,1.2,0.32,43,59
Cc1cc(NC(=O)CSc2nnc3c(C)cc4cc5c(cc4n23)OCO5)no1,52*[fluorescence artefact?],0.9,/,26,171
CCn1c(SCC(=O)Nc2ccc3c(c2)oc2ccccc23)nnc1-c1ccc(N)cc1,74*,1.4,1.5,50*[fluorescence artefact?],67
CCCC(=O)Nc1nn(CCC)c2nc3ccccc3cc12,2,1.3,2.1*,10,115
SMILES,ERa SRC1 inh,MT1-MMP txn act,DAT uptake mod,ERb SRC1 inh,ERa SRC1 pot
Cc1cc(C)c2c(n1)nn1c(N3CCN(c4ccccc4C)CC3)cc(C)nc21,2,1.4,/,17,402*[fluorescence artefact?]
CC(=O)NC1(C(F)(F)F)C(=O)Nc2c1c(=O)n(C)c(=O)n2C (stereo not drawn),-5,1.1,-0.34,4,100
COc1cc(OC)c2ccc(=O)oc2c1C(CCN1CCCC1)c1ccc2c(c1)OCO2 (stereo not drawn),/,/,1.1*,/,/
Cc1cccc2cc(-c3nc4c(C)cccn4c3NCc3ccco3)c(=O)[nH]c12,3,/,0.18,4,93
Cc1ccc(CSCC(=O)N/N=C/c2sccc2C)cc1,/,/,3.2*,/,/
CC(=O)OCC(CCn1cnc2cnc(N)nc21)COC(C)=O,/,/,-0.77,/,/
CNc1cccccc1=S,96*[fluorescence artefact?],1,-1.2,-7,11
CC1CCN(C(=O)Cn2cc3c(n2)CCCC3)CC1,-3,1.2,-0.43,-11,96
CCC(C(=O)NCc1ccc(F)cc1)N(Cc1ccco1)C(=O)c1snc(C(N)=O)c1N (stereo not drawn),-2,1,4.3*,11,107
Cc1nn(C)c(C)c1S(=O)(=O)N1CCC(C(=O)NC2CCCCC2)CC1,0,1.3,-0.018,5,100
O=C1c2ccccc2-c2onc3ccc(Oc4ccccc4)c1c23,76*[fluorescence artefact?],1.3,0.026,41,60
COc1cccc(C2C(C(C)=O)=C(O)C(=O)N2Cc2ccco2)c1 (stereo not drawn),58*[fluorescence artefact?],1,-0.19,-6,153
Cc1csc(NC(=O)c2cc3c(s2)CCCC3)n1,0,/,3.2*,-4,90
CCCCc1c(C(=O)O)cc(OC)cc1C(=O)O,-3,1.2,0.12,-11,120
COc1cc2cc(CN(Cc3nnnn3Cc3ccco3)C3CCCCC3)c(=O)[nH]c2cc1OC,8,1.2,3*,1,80
N#Cc1c(/N=C/c2cccs2)sc2c1CCCCC2,-5,0.3,-0.013,-9,100
Cc1sc2nc3c4ccccc4c(NCc4ccco4)nn3c(=O)c2c1C,56*[fluorescence artefact?],1.4,1,32,82
CCO[C@@H]1OC(C(=O)N2CCN(C)CC2)=C[C@H](c2coc3ccccc3c2=O)[C@H]1CCCO,/,/,0.0075,/,/
CCCSc1nc(SCC(=O)NCc2ccccc2)c2c3c(sc2n1)COC(C)(C)C3,2,1.1,-0.67,10,294*[fluorescence artefact?]
COC(=O)c1ccc([C@H](NC(=O)c2ccco2)[C@]2(C)C[C@H]2C2CCCCC2)cc1,/,/,0.91,/,/
Cc1ccnc(NC(=O)c2ccc(N3C(=O)CCC3=O)cc2)c1,21,1.4,-2.2,22,224*
O=C(Cc1ccc(S(=O)(=O)N2CCOCC2)s1)Nc1ccc2c(c1)CCC2,16,1.2,1.1,20,105
CN1CCN(C2=C(Cl)C(=O)C(c3cnc(N4CCCCC4)s3)=C(Cl)C2=O)CC1,46,1,-1.4,72*[fluorescence artefact?],57
Cc1cc(C)c(NC(=O)C2CCN(c3cnccn3)CC2)c(C)c1,-2,1.2,0.57,-5,111
COc1ccc(C2=CC(=O)OC3(CCCC3)O2)cc1,-5,1.2,0.23,-14,105
Cc1cc(NC(=O)CSc2ncnc3sc4c(c23)CCC(C)C4)no1 (stereo not drawn),22,1.2,/,24,375*[fluorescence artefact?]
COc1ccc(OCCn2c(=N)n(CCO)c3ccccc32)cc1,5,1.1,0.75,-5,105
CC1CCCCN1C(=O)Cc1ccc(F)cc1 (stereo not drawn),-7,1,-8*,-5,100
CCC(C)NC(=S)NNC(=O)c1ccc(C(C)(C)C)cc1 (stereo not drawn),/,/,0.23,/,/
